The panel holds about 79,000 compounds, 15% with a hit somewhere; the sample as a whole holds those more often. Activity calls are given as the source filed them. No stated cut-off is given here; in the data, active means growth inhibition above about 70%; inactive means the rest.
Experiments:
[1] = NCI Yeast Anticancer Drug Screen. Data for the mec2-1 strain (AID 157); conditions: S. cerevisiae mec2-1 strain, hits give high values
Procedure, shortened: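 Vehicle-treated cultures served as reference for growth inhibition of compound-exposed mec2-1 yeast.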

[2] = NCI Yeast Anticancer Drug Screen. Data for the rad14 strain (AID 159);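 further: 0% = growth of vehicle-treated control cultures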; conditions: S. cerevisiae rad14 strain growth inhibition, hits give high values
Procedure, shortened: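 Here, inhibition of yeast growth was measured after compound exposure, using a strain with a genetic defect in DNA damage repair and vehicle-treated cultures as the reference.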

[3] = NCI Yeast Anticancer Drug Screen. Data for the sgs1 mgt1 strain (AID 161);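 further: 0% = growth of cultures given vehicle only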; conditions: S. cerevisiae sgs1 mgt1 strain, hits give high values
Procedure, shortened: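 Genetically altered yeast, compound exposure, growth inhibition relative to vehicle.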

[4] = NCI Yeast Anticancer Drug Screen. Data for the CLN2oe strain (AID 163);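 further: 0% = growth of vehicle-only control cultures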; conditions: S. cerevisiae CLN2oe strain, hits give high values
Procedure, shortened: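 Inhibition relative to vehicle-treated yeast is reported. Cells: strain with genetic alteration in cell-cycle control, grown with compound.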

[5] = NCI Yeast Anticancer Drug Screen. Data for the cln2 rad14 strain (AID 165);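 further: 0% = growth equal to vehicle treated cultures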; conditions: S. cerevisiae cln2 rad14 strain, hits give high values
Procedure, shortened: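 Each compound was tested on cln2 rad14 yeast. Inhibition of growth was calculated against vehicle-exposed controls.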

[6] = NCI Yeast Anticancer Drug Screen. Data for the bub3 strain (AID 167); conditions: S. cerevisiae bub3 mutant strain, hits give high values
Procedure, shortened: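 Whole-cell yeast assay. The mutant strain was incubated with compounds, and growth inhibition was determined by comparison with vehicle-treated cells.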

[7] = NCI Yeast Anticancer Drug Screen. Data for the wt2 strain (AID 169);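 further: 0% = growth of vehicle-treated yeast cultures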; conditions: S. cerevisiae wt2 strain growth inhibition, hits give high values
Procedure, shortened: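 Inhibition of yeast growth was determined after compound treatment, normalised to controls receiving only vehicle.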

[8] = NCI Yeast Anticancer Drug Screen. Data for the mlh1 strain (AID 171);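 further: 0% = growth of vehicle-treated control cultures of the same strain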; conditions: S. cerevisiae mlh1 strain growth inhibition, hits give high values
Procedure, shortened: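 Vehicle-normalised growth inhibition of a repair- or checkpoint-altered yeast strain following compound treatment.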

[9] = NCI Yeast Anticancer Drug Screen. Data for the sgs1 strain (AID 173);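 further: 0% = growth of vehicle-only control cultures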; conditions: S. cerevisiae sgs1 mutant, hits give high values
Procedure, shortened: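 Screen format: yeast with repair or checkpoint alterations, compound exposure, growth read relative to vehicle.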

[10] = NCI Yeast Anticancer Drug Screen. Data for the mlh1 rad18 strain (AID 175); conditions: S. cerevisiae mlh1 rad18 strain growth inhibition, hits give high values
Procedure, shortened: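 Vehicle-treated cultures served as the reference for growth inhibition in a yeast strain carrying DNA damage repair alterations exposed to each compound.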

[11] = NCI Yeast Anticancer Drug Screen. Data for the rad18 strain (AID 177); conditions: S. cerevisiae rad18 mutant growth inhibition, hits give high values
Procedure, shortened: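 Test articles were incubated with altered yeast defective in DNA damage repair. Results are given as inhibition of growth versus vehicle.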

[12] = at 5.0 µM (retest, dose inferred, filed as 0.5)
[13] = at 50.0 µM (retest, dose inferred, filed as 5.0)

Measured: growth inhibition

O=C(NCCNCCNC(=O)c1cc(-c2ccccc2)nc2ccccc12)c1cc(-c2ccccc2)nc2ccccc12
inactive: [1]; [12] -11% | [1]; at 11.0 µM -1% | [1]; at 33.0 µM -2% | [1]; [13] 40% | [1]; at 100.0 µM 5% | [2]; at 1.2 µM -3% | [2]; at 3.7 µM -1% | [2]; at 11.0 µM -2% | [2]; at 33.0 µM 4% | [2]; at 100.0 µM 4% | [3]; [12] 9% | [3]; [13] 7% | [3]; at 50.0 µM 21.6% | [4]; at 1.2 µM -2% | [4]; at 3.7 µM -2% | [4]; at 11.0 µM -3% | [4]; at 33.0 µM -5% | [4]; at 100.0 µM 45% | [5]; [12] -4% | [5]; [13] 45% | [6]; at 1.2 µM -2% | [6]; at 3.7 µM -1% | [6]; [12] 2% | [6]; at 11.0 µM -1% | [6]; at 33.0 µM -5% | [6]; [13] 58% | [6]; at 100.0 µM -2% | [7]; at 1.2 µM -2% | [7]; at 3.7 µM -2% | [7]; at 11.0 µM -1% | [7]; at 33.0 µM -2% | [7]; at 100.0 µM 4% | [8]; at 1.2 µM -2% | [8]; at 3.7 µM 1% | [8]; at 11.0 µM -2% | [8]; at 33.0 µM -2% | [8]; at 100.0 µM -1% | [9]; at 1.2 µM -2% | [9]; at 3.7 µM 0% | [9]; at 11.0 µM 0% | [9]; at 33.0 µM 0% | [9]; at 100.0 µM 22% | [10]; [12] 7% | [10]; [13] 66% | [10]; at 50.0 µM 50.6% | [11]; at 1.2 µM -3% | [11]; at 3.7 µM -4% | [11]; at 11.0 µM -3% | [11]; at 33.0 µM -2% | [11]; at 100.0 µM -1%
active: [1]; at 50.0 µM 96.3% | [5]; at 50.0 µM 90.3% | [6]; at 50.0 µM 97.8%
